Only some compounds are listed: those with a hit (about 9.9% of all), similar ones and a draw of the others.
SW480 rerep – A quantitative high throughput screen for small molecules that induce DNA re-replication in SW480 colon adenocarcinoma cells | SW480 DNA re-replication, Hoechst DNA content imaging, 48 h | Potency, µM (series often up to 46.1 µM), without a hit: at the top dose re-replication activation, hits mostly activators | 1.8% of 340,000 active | AID 624297, 2012; also: potency is read from the fitted curve at half-maximal effect; % of control where 0% means no effect; nearly all actives have a fitted effect of over 55% in size
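First, 250 cells per well were seeded. Next, compound or vehicle (23 nL) was pinned in, plates sat 48 hr at 37 C. Finally Hoechst was added for 40 min before fluorescence scanning.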
KB-V1 cytotox – qHTS assay for MDR1-selective chemotherapeutics: Primary screen using the drug-selected MDR subline cells KB-V1 | KB-V1 MDR cells viability, CellTiter-Glo, 72 h | Potency, µM (doses to about 46.1 µM), hits mostly cytotoxic | 3.4% of 400,000 active; also: potency is read from the fitted curve at half-maximal effect; % is scaled to controls: 0 for no effect and ±100 for the full control effect; nearly all actives have a fitted effect of over 60% in size
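In this primary screen, KB-V1 cells overexpressing P-gp are incubated with library compounds (lowest to highest concentration) for 72 h at 37 degrees C before a luminescent ATP viability read.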
MCF10A rerep – A quantitative high throughput screen for small molecules that induce DNA re-replication in MCF 10a normal breast cells | MCF 10A DNA re-replication, Hoechst nuclear intensity, 48 h | Potency, µM (titrated, usually from 46.1 µM), without a hit: top-dose activity, positive = re-replication, usual class: activators | 2.9% of 350,000 active; also: potency is read from the fitted curve at half-maximal effect; % of control where 0% means no effect; nearly all actives have a fitted effect of over 50% in size
IL1B secr inh – qHTS for Inhibitors of Inflammasome Signaling: IL-1-beta AlphaLISA Primary Screen; 4.7% of 360,000 active; activity change, % at 57.5 µM; THP-1 LPS/ATP IL-1B secretion, AlphaLISA, 16 h; active compounds read low; in the data active = activity change below about -50%; inconclusive = mostly about -30% to -49%; also: % is scaled to controls: 0 for no effect and ±100 for the full control effect
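THP-1 cells pretreated 1 hr with compounds (up to 57.5 uM final), then stimulated with LPS (250 ng/mL final) plus ATP (1.25 mM final); secreted IL-1B measured by AlphaLISA after 16 hr, decreased signal indicating inhibition.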
KB-3-1 tox – qHTS assay for MDR1-selective chemotherapeutics: Primary screen using the parental adenocarcinoma cell KB-3-1; KB-3-1 viability, CellTiter-Glo ATP luminescence, 72 h; Potency, µM (highest dose often 46.1 µM), usual class: cytotoxic; 1.4% of 400,000 active; also: potency is read from the fitted curve at half-maximal effect; % is scaled to controls: 0 for no effect and ±100 for the full control effect; nearly all actives have a fitted effect of over 60% in size
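KB-3-1 parental drug-naive adenocarcinoma cells in DMEM/10% FBS, incubated 72 h at 37 C with pin-transferred compounds across a concentration series. Viability by CellTiter-Glo luminescence; concentration-response curves fitted after normalization.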
An asterisk follows results filed as active; i = inactive; ? = inconclusive; . = not tested or not shown; [ ] = dose if it differs, or a comment. Unless noted, calls follow the shape of the dose curve; as a rule, active = well fitted curve in the direction sought with a large enough effect; inconclusive = small, poorly fitted or top-dose-only effect, or another doubt; inactive = no such curve, though single readings can be large; an effect the other way counts as inactive or inconclusive.

SMILES	SW480 rerep	KB-V1 cytotox	MCF10A rerep	IL1B secr inh	KB-3-1 tox
CCN(CC)CCNC(=O)c1cn(CC)c2cc(N3CCN(C)CC3)c(F)cc2c1=O	-11%	i	?	-27	i
Cc1cccc(CCn2c(=O)c3ccccc3n(Cc3cccc(F)c3)c2=O)c1	.	i	.	.	i
O=C(c1cccs1)N(Cc1cccc(Cl)c1)C1CCS(=O)(=O)C1 (centres undefined)	-1%	15µM*	-1%	18	i
CCC(C)(C)n1nnnc1C(c1ccc(C)cc1)N1CCCC1 (centres undefined)	23µM*	?	?	-4	i
O=C(CNS(=O)(=O)c1ccc(Br)s1)N1CCN(c2ncccn2)CC1	-3%	21µM*	-4%	20	i
O=C(CN1c2ccccc2Sc2ccccc21)NNC(=O)Nc1ccc(Cl)cc1	?	i	?	-80*	i
O=C(c1cn(-c2ccccc2)nc1-c1cccs1)N1CCN(c2ccccc2)CC1	2.9µM*	?	6.5µM*	10	8.2µM*
COc1ccccc1C1=NNC(=Nc2cccc(S(=O)(=O)N(C)C)c2)SC1	?	?	12%	-72*	?
COc1cccc(NC(=S)N2CCCN(Cc3ccc(F)cc3)C2)c1	3%	i	25%	-13	i
COc1cccc([C@@H]2Oc3ccc(OC)cc3C(=O)[C@H]2O)c1	?	i	?	22	?
COc1ccc(OCC(=O)Nc2ccc3c(c2)nc(CCN2CCN(c4ccccn4)CC2)n3C)cc1	.	i	.	56	i
O=C1/C(=C/c2cccc(F)c2)Oc2cc(O)ccc21	1%	i	15%	-79*	i
O=C(CC12CC3CC(C1)CC(CC(=O)N1CCCC1)(C3)C2)N1CCCC1	-2%	15µM*	3%	18	i
CCOC(=O)COc1ccc(Br)cc1/C=C1\SC(N)=NC1=O	0%	i	5%	-5	i
CC1CCCCN1S(=O)(=O)c1ccc(S(=O)(=O)NCCc2ccncc2)cc1 (centres undefined)	-18%	21µM*	0%	?	i
Cc1ccccc1C(=O)N1CCN(c2ccc([N+](=O)[O-])c(NCc3cccnc3)c2)CC1	-1%	4.1µM*	4%	-8	i
CC(C)N1CCc2nc(SCC(=O)Nc3cccc(F)c3)[nH]c(=O)c2C1	.	?	.	.	i
CCc1c(C#N)c(SCCC(=O)Nc2ccc(OC)cc2)nc2c1C(=O)CC(C)(C)C2	5%	?	14%	?	i
COc1ccccc1NS(=O)(=O)c1cccc(-n2c(O)c(C=Nc3ccccc3C(=O)O)c3ccccc3c2=O)c1	4%	i	18%	34	i
CCOC(=O)N1CCN(C(=O)CSCc2nc(-c3ccccc3C)oc2C)CC1	-4%	18µM*	6%	4	i
C[C@@H]1CN([C@H](C)CO)C(=O)CCCn2nncc2CO[C@@H]1CN(C)S(=O)(=O)c1ccc2c(c1)OCCCO2	.	i	.	-22	i
COc1ccc(S(=O)(=O)N(CCCN2CCCC2=O)Cc2cc3cc(C)c(C)cc3[nH]c2=O)cc1	3%	i	-8%	-73*	i
CCOC(=O)c1cc2c(OC)ccc(OC)c2n1CC(=O)c1ccccc1	?	i	23µM*	19	i
Cc1cc(OCC(=O)NC2CC(C)(C)NC(C)(C)C2)c2c(C)cc(=O)oc2c1	15%	i	-4%	-7	i
COc1cc(/C=N/NC(=O)c2ccncc2)cc(OC)c1OC	0%	i	?	23	i
SMILES	SW480 rerep	KB-V1 cytotox	MCF10A rerep	IL1B secr inh	KB-3-1 tox
OC(c1ccccc1)(c1ccccc1)C1CCN(CCCOc2ccc(F)cc2)CC1	.	?	.	-53*	i
CC(=O)Nc1ccc(CN2CCN(C3CCCC3)C(CCO)C2)cc1 (centres undefined)	4%	i	2.6µM*	-20	i
COc1ccc(-n2nnnc2S(=O)(=O)Cc2ccc(C(=O)O)cc2)cc1	7.3µM*	i	16µM*	-87*	i
FC(F)(F)c1cccc(Nc2nc(N3CCOCC3)nc(N3CCOCC3)n2)c1	?	i	?	-6	?
CCN(CC(=O)Nc1ccc(OC)c(OC)c1)S(=O)(=O)c1ccc(C)cc1	-5%	13µM*	1%	26	i
CCOc1ccc(-c2nc(CSCC(=O)N3CCN(c4cccc(C(F)(F)F)c4)CC3)c(C)o2)cc1	.	18µM*	.	.	?
COc1ccc(/C=C/C(=O)c2cc3cccc(OC)c3oc2=O)cc1	?	i	?	-19	?
O=C(CCC1N=C2c3ccccc3N=C(SCc3ccccc3Cl)N2C1=O)NCc1cccs1 (centres undefined)	.	i	.	.	i
CC(=O)Nc1ccc(NC(=O)CSc2ncnc3sc(C)c(C)c23)cc1	-5%	?	19%	-27	i
COc1ccc(N(CC(=O)Nc2ccc(F)cc2)S(=O)(=O)c2ccccc2[N+](=O)[O-])c(OC)c1	-5%	i	10%	-60*	i
CCC(C)(C#CCN1CCCCC1)OCCC#N (centres undefined)	18µM*	i	-3%	5	i
COc1ccc(Nc2nc(N)nc(CSC(=S)N3CCOCC3)n2)cc1	?	i	-3%	-2	i
COc1ccc(CN(C)C[C@H]2OCCCC[C@@H](C)Oc3ccc(NS(C)(=O)=O)cc3C(=O)N([C@H](C)CO)C[C@@H]2C)cc1	.	?	.	0	i
COc1cccc(/C=C/C(=O)c2c(O)cc(C)oc2=O)c1O	19%	i	?	-81*	?
CCc1ccc(C(=O)/C=C/Nc2ccc(S(=O)(=O)Nc3onc(C)c3C)cc2)cc1	13%	i	26µM*	-19	i
OCCNc1nc(SCc2ccccc2)nc2sc3c(c12)CCC3	-10%	7.3µM*	?	-14	i
O=C(CCS(=O)(=O)c1ccccc1)Nc1nncs1	?	i	?	?	i
COc1ccc2sc(N(CCCN(C)C)C(=O)c3ccc(S(=O)(=O)N4CCc5ccccc5C4)cc3)nc2c1	30%	23µM*	?	-118*	?
CN(CCOc1ccccc1)C(=S)Nc1ccc(OC(F)F)cc1	-9%	i	8%	-58*	i

Assay outcomes: PubChem BioAssay, National Center for Advancing Translational Sciences (NCATS)
